Screens as filed in PubChem.
MEX-5 binding: C. elegans MEX-5 TCR-2 RNA binding activity; Q9XUB2; MEX-5/FITC-TCR2 RNA binding, fluorescence polarization; stronger effect = lower value; activity score (negative = inhibition of binding), % at 10 µM; actives 0.38% (n = 300,000);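 active = inhibition past about -25% in most replicates, and total fluorescence under double the plate's negative control median, limit read from the data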;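 note: 0% = DMSO and -100% = 5 µM competing unlabeled TCR2 RNA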
Target sequence (Q9XUB2 whole entry, looked up): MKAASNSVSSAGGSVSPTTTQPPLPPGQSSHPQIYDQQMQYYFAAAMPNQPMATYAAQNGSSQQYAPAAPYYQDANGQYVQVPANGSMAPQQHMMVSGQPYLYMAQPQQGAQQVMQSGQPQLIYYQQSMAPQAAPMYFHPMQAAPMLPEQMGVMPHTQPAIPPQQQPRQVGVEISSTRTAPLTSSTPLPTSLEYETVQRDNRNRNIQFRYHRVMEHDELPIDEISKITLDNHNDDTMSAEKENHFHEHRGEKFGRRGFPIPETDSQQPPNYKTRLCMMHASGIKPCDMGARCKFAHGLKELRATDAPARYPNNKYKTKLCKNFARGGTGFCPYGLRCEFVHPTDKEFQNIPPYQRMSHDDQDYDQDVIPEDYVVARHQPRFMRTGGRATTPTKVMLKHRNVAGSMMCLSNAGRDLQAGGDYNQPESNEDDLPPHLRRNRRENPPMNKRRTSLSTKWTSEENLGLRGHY
Exocytosis inh: blocks lytic granule exocytosis. TALL-104 LAMP-1 surface exposure, flow cytometry; cells stimulated with thapsigargin and PMA. inhibition, % at 10 µM. actives 0.66% (n = 360,000);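 active = inhibition above about 55%, limit read from the data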
GASC-1 inh: human JMJD2C demethylase inhibition; Q9H3R0; GST-JMJD2C(1-420) H3K9me3 demethylation, DELFIA europium; inhibition, % at 2.35 µM; actives 0.069% (n = 330,000); AID 2099;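 active = more than half of a compound's replicate wells show inhibition beyond 50%, single wells judged on their own value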;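 note: signal counts dimethyl H3K9 product captured on neutravidin plate; 0% = median of DMSO wells and 100% = 0.3 times that DMSO median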
VLA-4 inh: inhibition in a human VLA-4 binding assay. actives 0.2% (n = 330,000). VLA-4 expressing cells, ligand binding flow cytometry. AID 2557. P13612. inhibition, % (about 7 µM as worked out from the volumes in the protocol); in the data active = inhibition above about 50%
HTR2A ag: agonists of mouse serotonin 5-HT2A receptor (HTR2A); P35363; activation, % at 7.6 µM; actives 0.66% (n = 360,000); CHO-K1 mHTR2A beta-arrestin complementation, luminescence; percent of 30 µM serotonin response;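 active = activation above a run cutoff, the mean activation of all tested compounds plus 3 SD, cut at about 14% in these data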;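 note: 0% = plate median of compound wells and 100% = 30 µM serotonin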
V-ATPase pHluor: regulators of yeast V-ATPase proton transport; S. cerevisiae, pHLuorin cytosolic pH fluorescence; response, % at 10 µM; actives 0.37% (n = 350,000); in the data active = response mostly above about 7.3%, no sharp cut-off; inactive = mostly below about 5.4%; note: actives read high
VATPase regulator: yeast V-ATPase proton transport regulation | S. cerevisiae pHLuorin cytosolic pH | response, % at 10 µM | AID 602197 | shares compounds with V-ATPase pHluor | actives 2% (n = 980); in the data active = response above about 24%;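 note: plate controls were vehicle wells for no effect and positive control wells for full effect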
MOR ag counter: counter-screen for mouse HTR2A agonists: human mu opioid receptor agonists. actives 5.3% (n = 2,300). activation, % at 9.3 µM. U2OS OPRM1 beta-arrestin PathHunter, luminescence; DMSO 0%, DAMGO 9.3 µM 100%. shares compounds with HTR2A ag;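 active = mean activation above the mean of DMSO-only wells plus 3 SD, cut at about 0.5% in these data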
m5-HT2A ag conf: mouse HTR2A agonism confirmed. CHO-K1 PathHunter beta-arrestin recruitment, luminescence; DMSO 0%, 30 µM serotonin 100%. activation, % at 7.6 µM. shares compounds with HTR2A ag. actives 19% (n = 2,300). AID 624381;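 active = mean activation across triplicates above the hit threshold derived in the original primary screen, cut at about 15% in these data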
* marks the source's active call; other numbers are inactive results. In the library only some 2.2% were active in any assay of this set; here they are far more common.

Results for COc1c(C)cc(C(=O)C2CCCN(Cc3cccc(C)n3)C2)cc1C (configuration not stated) ?
MEX-5 binding: -0.9; Exocytosis inh: -3.6; GASC-1 inh: 23.1; VLA-4 inh: 5.0; HTR2A ag: -2.4; V-ATPase pHluor: 9.2*; VATPase regulator: -6.1

How did O=C1NC2NC(=O)N([N+](=O)[O-])C2N1 (configuration not stated) do in these assays?
MEX-5 binding: 1.9; Exocytosis inh: -5.0; GASC-1 inh: -5.2; VLA-4 inh: 9.8; HTR2A ag: -1.4; V-ATPase pHluor: 2.4

What do the screens show for `Cc1cc(Cl)ccc1OCC(=O)N1CCN(C)CC1`?
MEX-5 binding: -0.3; Exocytosis inh: 0.8; GASC-1 inh: 2.2; VLA-4 inh: -6.7; HTR2A ag: -5.2; V-ATPase pHluor: -1.8

What do the screens show for `Cc1ccc(C2(O)CCN3CCCCC32)cc1` (configuration not stated)?
MEX-5 binding: 3.8; Exocytosis inh: 1.4; GASC-1 inh: -1.2; VLA-4 inh: -6.9; HTR2A ag: 4.2; V-ATPase pHluor: 11.5*; VATPase regulator: 0.3

How did CN1[C@H]2CC[C@@H]1C(C(=O)N1CCOCC1)=C(O)C2 do in these assays?
Exocytosis inh: 11.5; GASC-1 inh: 8.6; VLA-4 inh: 0.0; HTR2A ag: -4.3; V-ATPase pHluor: -4.1

How did O=c1nc(/C=C/c2ccc(Cl)cc2Cl)cc(C(F)(F)F)[nH]1 do in these assays?
MEX-5 binding: 0.6; Exocytosis inh: 3.2; GASC-1 inh: 5.8; VLA-4 inh: -2.6; HTR2A ag: -2.7; V-ATPase pHluor: -3.1

What do the screens show for `c1ccc2oc(N3CCNCC3)nc2c1`?
MEX-5 binding: -2.1; Exocytosis inh: 0.9; GASC-1 inh: -99.8; VLA-4 inh: -4.8; HTR2A ag: 29.4*; V-ATPase pHluor: -2.6; MOR ag counter: -0.5; m5-HT2A ag conf: 10.9

How did COc1ccc(CN2C(=O)NC(=O)/C(=C\c3cc(OC)c(OC)c(OC)c3)C2=O)cc1 do in these assays?
MEX-5 binding: -4.0; Exocytosis inh: 12.9; GASC-1 inh: 23.8; VLA-4 inh: 7.1; HTR2A ag: 7.9; V-ATPase pHluor: -0.6

What do the screens show for `CC(=O)Nc1cc(C(=O)N2CCC3(CC2)OCCO3)ccc1S(=O)(=O)c1ccc(C)cc1`?
MEX-5 binding: 1.7; Exocytosis inh: -4.6; GASC-1 inh: 2.7; VLA-4 inh: 2.6; HTR2A ag: -0.6; V-ATPase pHluor: 1.2

Results for O=C(Nc1ccccc1)c1c(O)[nH]c(=S)[nH]c1=O ?
MEX-5 binding: 0.6; Exocytosis inh: -3.2; GASC-1 inh: 2.3; VLA-4 inh: -2.4; HTR2A ag: 7.1; V-ATPase pHluor: 13.4*; VATPase regulator: -0.6

What do the screens show for `CC(=O)Nc1cc(C(=O)N2CCC3(CC2)OCCO3)ccc1S(=O)(=O)c1ccc(Cl)cc1`?
MEX-5 binding: 0.1; Exocytosis inh: -2.9; GASC-1 inh: -4.5; VLA-4 inh: 24.7; HTR2A ag: 4.6; V-ATPase pHluor: 8.8*; VATPase regulator: 7.5

Results for O=S(=O)(c1ccc(Cl)cc1)N1CC1c1ccccc1 (configuration not stated) ?
MEX-5 binding: 3.6; Exocytosis inh: 1.3; GASC-1 inh: 0.5; VLA-4 inh: 12.5; HTR2A ag: -1.7; V-ATPase pHluor: 1.5

Results for CCOc1ccc(N2C(=O)NC(=O)/C(=C\c3cc(OC)c(OC)cc3[N+](=O)[O-])C2=O)cc1 ?
MEX-5 binding: 0.9; Exocytosis inh: -2.6; GASC-1 inh: 0.0; VLA-4 inh: 4.9; HTR2A ag: 4.5; V-ATPase pHluor: -0.2

What do the screens show for `CN1CCN(c2nc3ccccc3o2)CC1`?
MEX-5 binding: -3.2; Exocytosis inh: -1.4; GASC-1 inh: 4.4; VLA-4 inh: 0.3; HTR2A ag: -0.1; V-ATPase pHluor: 3.1

What do the screens show for `CN1C(=O)c2ccccc2Sc2ccc(C(=O)N3CCC4(CC3)OCCO4)cc21`?
MEX-5 binding: -0.5; Exocytosis inh: 6.4; GASC-1 inh: -1.5; VLA-4 inh: 7.6; HTR2A ag: 1.8; V-ATPase pHluor: -2.1
